Results filed as inconclusive are left out. Entries that show only a call come without a potency. A number with no mark means an inactive call. Activity calls are given as the source filed them. Unless noted, the call rests on the fitted dose curve; in most records, active means well fitted curve in the direction sought with a large enough effect; inconclusive means small, poorly fitted or top-dose-only effect, or another doubt; inactive means no such curve, though single readings can be large; an effect the other way counts as inactive or inconclusive.
Assays:
[1] = target: Aldehyde dehydrogenase, mitochondrial (Homo sapiens) (UniProt P05091); assay: qHTS for Inhibitors of the Aldehyde Dehydrogenase Family (ALDH2) Confirmatory screens (AID 2061303; active means well fitted inhibition curve with a large enough effect; title and protocol of this record describe different tests; further: nearly all actives have a fitted effect of over 45% in size; further: potency means the concentration at half of the fitted maximal effect); details: ALDH inhibition qHTS; series mostly up to 45.4 µM
[2] = qHTS for Inhibitors of the Aldehyde Dehydrogenase Family (ALDH1A2, ALDH1A3, ALDH2, ALDH3A1) (AID 2061307); details: ALDH inhibition qHTS; series mostly up to 50.3 µM; further: nearly all actives have a fitted effect of over 50% in size; on potency: test system not described further here; potency means the concentration at half of the fitted maximal effect
[3] = target: Aldehyde dehydrogenase, mitochondrial (Homo sapiens) (UniProt P05091); assay: qHTS for Inhibitors of the Aldehyde Dehydrogenase Family (ALDH2) Primary screen (AID 2061308); details: ALDH2 enzyme inhibition qHTS, 1536-well; series mostly up to 56 µM; further: nearly all actives have a fitted effect of over 55% in size; further: potency means the concentration at half of the fitted maximal effect
[4] = target: Retinaldehyde dehydrogenase 3 (Homo sapiens) (UniProt P47895); assay: qHTS for Inhibitors of the Aldehyde Dehydrogenase Family (ALDH1A3) Confirmatory screens (AID 2061311); details: ALDH inhibition qHTS; series mostly up to 46 µM; further: nearly all actives have a fitted effect of over 60% in size; further: potency means the concentration at half of the fitted maximal effect
[5] = target: Retinal dehydrogenase 2 (Homo sapiens) (UniProt O94788); assay: qHTS for Inhibitors of the Aldehyde Dehydrogenase Family (ALDH1A2) Confirmation screens (AID 2061314); details: ALDH1A2 enzyme inhibition qHTS confirmation; series mostly up to 45.9 µM; further: nearly all actives have a fitted effect of over 65% in size; further: potency means the concentration at half of the fitted maximal effect
[6] = target: Retinaldehyde dehydrogenase 3 (Homo sapiens) (UniProt P47895); assay: qHTS for Inhibitors of the Aldehyde Dehydrogenase Family (ALDH1A3) Primary screen (AID 2061315); details: ALDH inhibition qHTS; series mostly up to 56 µM
[7] = target: Aldehyde dehydrogenase 1A1 (Homo sapiens) (UniProt P00352); assay: qHTS for Inhibitors of the Aldehyde Dehydrogenase Family (ALDH1A1) Confirmatory screens (AID 2061316); details: ALDH inhibition qHTS; series mostly up to 47.3 µM; further: nearly all actives have a fitted effect of over 65% in size; further: potency means the concentration at half of the fitted maximal effect
[8] = BET inhibitor-based combinations targeting novel dependencies in MECOM-rearranged (r) AML: SET-2 cell line (AID 2202231); details: SET-2 AML cells viability, CellTiter-Glo luminescence, 48 h; viability: hits give low values, concentration not given here; further: nearly all actives have a fitted effect of over 35% in size
Outline: (§1)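 500 cells/well; 11-pt dose curve; 48 h, standard incubator; CellTiter-Glo luminescence after 15 min RT; DMSO/empty-well normalization; AUC plus Z-AUC (mean-centered within each line).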

[9] = BET inhibitor-based combinations targeting novel dependencies in MECOM-rearranged (r) AML: OCI-AML3 cell line (AID 2202232); details: CellTiter-Glo luminescence, 48 h; Potency: OCI-AML3 viability; series mostly up to 46 µM; further: nearly all actives have a fitted effect of over 35% in size
Outline: as §1

[10] = BET inhibitor-based combinations targeting novel dependencies in MECOM-rearranged (r) AML: UCSD-AML1 cell line (AID 2202235); details: UCSD-AML1 AML cells viability, CellTiter-Glo, 48 h; series mostly up to 46 µM; further: nearly all actives have a fitted effect of over 40% in size
Outline: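 Cells were plated at 500 per well and exposed to each drug across an 11-point dose range for 48 hr at standard incubator conditions. Viability was read by CellTiter-Glo luminescence, and activity was expressed as AUC and per-cell-line Z-transformed AUC.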

[11] = BET inhibitor-based combinations targeting novel dependencies in MECOM-rearranged (r) AML: AML-191 cell line (AID 2202236; further: nearly all actives have a fitted effect of over 35% in size); details: AML-191 viability, CellTiter-Glo luminescence, 48 h; series mostly up to 46 µM
Outline: as §1

[12] = BET inhibitor-based combinations targeting novel dependencies in MECOM-rearranged (r) AML: AML-194 cell line (AID 2202237; further: nearly all actives have a fitted effect of over 40% in size); details: AML-194 (MECOM-r AML) viability, CellTiter-Glo, 48 h; series mostly up to 46 µM
Outline: as §1

SMILES	Potency [1]	Potency [2]	Potency [3]	Potency [4]	Potency [5]	Potency [6]	Potency [7]	viability [8] [%]	Potency [9]	Potency [10]	Potency [11]	Potency [12]
O=C(O)c1ccc2c(c1)C(=O)N([C@H](Cc1ccc(F)cc1)C(=O)O)C2=O	inactive	inactive	inactive	inactive	inactive	inactive	inactive					
NC(=O)C1CCN(c2ncc(-c3ccc4c(c3)OCCO4)s2)CC1	0.896 µM (active)	7.12 µM (active)	inactive	7.98 µM (active)	8.96 µM (active)		0.712 µM (active)					
CC(=O)N(C(C)=O)n1c(C)nc2sc3c(c2c1=O)CCNC3	inactive	inactive	inactive	inactive	inactive	inactive	inactive					
N#Cc1c(-c2csc(-c3no[n+]([O-])c3C#N)c2)no[n+]1[O-]	14.1 µM (active)	6.34 µM (active)	inactive	12.7 µM (active)	2.25 µM (active)	inactive	11.3 µM (active)					
N#Cc1nc(NCCO)nc(Nc2ccccc2)n1	inactive	inactive	inactive	inactive	inactive	inactive	inactive					
O=C(O)c1ccc(S(=O)(=O)N[C@H](Cc2ccc(C(F)(F)F)cc2)C(=O)O)cc1	inactive	inactive	inactive	inactive	inactive	inactive	inactive					
COc1ccc(N2Cc3cccc(C(=O)O)c3C2=O)c(OC)c1	inactive	inactive	inactive	inactive	inactive	inactive	inactive					
O=[N+]([O-])c1ccc(S(=O)(=O)c2ccc(Cl)cc2)nc1	0.504 µM (active)	2.82 µM (active)	0.251 µM (active)	28.2 µM (active)	3.16 µM (active)		0.283 µM (active)					
COc1cc(NS(=O)(=O)c2ccc([N+](=O)[O-])cc2)c2ncccc2c1	7.08 µM (active)	0.712 µM (active)	20 µM (active)	10 µM (active)	3.16 µM (active)		5.65 µM (active)					
CCOC(=O)c1ccc(O)c2ncc(-c3ccc(C(=N)N)cc3)cc12	inactive	inactive	inactive	10.1 µM (active)	inactive		inactive					
Oc1ccc(Oc2ccccc2F)c2cccnc12	4.49 µM (active)	17 µM (active)	inactive	2.01 µM (active)	2.01 µM (active)		5.04 µM (active)					
NC(=O)c1ccc(C[C@H](C(=O)O)N2C(=O)c3ccc(C(=O)O)cc3C2=O)cc1	inactive	inactive	inactive	inactive	inactive	inactive	inactive					
Nc1nnc(-c2ccc3ccccc3c2)o1	inactive	inactive	inactive	inactive	inactive	inactive	inactive					
COc1ccc(C2Nc3ccccc3C(=O)N2Cc2cccc(C(F)(F)F)c2)cc1COc1ccc(NC(C)=O)cc1 (configuration not stated)	11.2 µM (active)	4 µM (active)	inactive	10 µM (active)		inactive						
CC(=O)NCCC(=O)N[C@@H](CCC(N)=O)C(=O)N[C@@H](CO)C(=O)N[C@@H](CCC(N)=O)C(=O)N[C@@H](CCC(N)=O)C(=O)N[C@H](C(=O)N[C@@H](Cc1ccccc1)C(=O)N[C@]1(C)CCCCCCC=CCCC[C@@](C)(C(=O)N[C@@H](CCC(N)=O)C(=O)N[C@@H](CC(N)=O)C(N)=O)NC(=O)[C@H](CC(C)C)NC(=O)[C@H](CC(C)C)NC(=O)[C@@H](CCCNC(=N)N)NC(=O)[C@H](Cc2c[nH]c3ccccc23)NC(=O)[C@H](CC(C)C)NC(=O)[C@H](CC(N)=O)NC1=O)[C@H](C)O	inactive	inactive	inactive	inactive	inactive	inactive	inactive	109	inactive	inactive	inactive	inactive
Cc1ccc2nc(-c3ccccn3)c(Nc3ccccc3C)n2c1	inactive	inactive	inactive	inactive	inactive	inactive	inactive					
Fc1cc(Nc2nc(-c3ccncc3)nc3ccccc23)ccc1N1CCCCC1	inactive	inactive	inactive	11.3 µM (active)	0.712 µM (active)	inactive	3.57 µM (active)					
O=C1Nc2ccccc2/C1=C\c1cc(F)c(O)c(F)c1	inactive	inactive	1.12 µM (active)	3.16 µM (active)	5.62 µM (active)		8.96 µM (active)					
COc1ccc(C2=Nn3c(nnc3-c3cc(OC)ccc3OC)SC2)c(OC)c1	inactive	17.9 µM (active)	inactive	inactive	inactive	inactive	6.34 µM (active)					
CC(C)(C)c1ccc(SC2=NS(=O)(=O)c3ccccc32)cc1	inactive	inactive	inactive	inactive	12.7 µM (active)	inactive	inactive					
N#Cc1ccc(-c2ccc(CNc3ccc(N4CCCCC4)cc3)o2)cc1	0.0712 µM (active)	0.712 µM (active)	inactive	11.3 µM (active)	2.25 µM (active)		8.96 µM (active)					
OCc1cccc(-c2noc(-c3ccccc3F)n2)c1	inactive	10.7 µM (active)	inactive	5.65 µM (active)	inactive		inactive					
Cn1ncc(-c2nnc(-c3ccccc3)n2CCCn2ccnc2)c1N	inactive	inactive	inactive	inactive	inactive	inactive	inactive					
FC(F)(F)c1cccc(N2CCN(C(=S)Nc3nccc4cccnc34)CC2)c1	11.3 µM (active)	28.2 µM (active)	7.94 µM (active)	11.3 µM (active)	10.1 µM (active)		7.98 µM (active)					
